This excerpt belongs to a sample that is enriched for hits.
RT RNaseH block = blocks HIV-1 RNase H cleavage of RNA/DNA duplex; P04585; RT-RNase H RNA/DNA duplex cleavage, fluorescence; actives 1.9% (n = 65,000); inhibition, % at 10 µM; in the data active = inhibition above about 50%
Active calls of the source: *.

SMILES	RT RNaseH block
CCOc1ccc(CCNC(=O)C2CCCN(C(=O)N(C)C)C2)cc1OCC (stereo not given)	6
Cn1c(=O)n(C)c2cc(S(=O)(=O)N3CCOCC3)ccc21	-6
CN(CC(=O)Nc1sccc1C#N)C1CCCCC1	58*
CCOc1ccc(CCNC(=O)C2CCCN(S(=O)(=O)c3c(C)n[nH]c3C)C2)cc1OCC (stereo not given)	-17
COc1ccc(C2CC(=O)C(C=NCCN3CCOCC3)=C(O)C2)cc1 (stereo not given)	54*
Cc1ccc2nc(NC(=O)CN(C)S(=O)(=O)c3ccc(Br)s3)sc2c1	-4
Cc1cc(C)n(-c2nc3c(c(=O)[nH]c(=O)n3C)n2CC(O)COc2ccccc2C)n1 (stereo not given)	-6
CC(C)C(C(=O)N1CCOCC1)N1C(=O)c2ccccc2C1=O (stereo not given)	-18
Cc1ccc2nc(C3CCN(C(=O)c4ccco4)CC3)[nH]c2c1	-5
COc1ccc(N(C)S(=O)(=O)c2cccc(C(=O)Nc3ccc(-n4cnnn4)cc3)c2)cc1	6
COc1ccccc1NC(=O)C1=C(C)Nc2nnnn2C1c1ccncc1 (stereo not given)	-56
O=C(COC(=O)C1COc2ccccc2O1)NC(=O)NC1CCCC1 (stereo not given)	-2
O=C(CSc1ncnc2sc3c(c12)CCCCC3)NCc1ccco1	-12
Nn1c(SC/C=C/c2ccccc2)nnc1-c1ccncc1	52*
O=C(Nc1ccccc1C(=O)N1CCN(c2ccccc2)CC1)c1ccco1	-5
COc1ccc2cc3cc(C(=O)Nc4ccccc4N4CCN(C)CC4)oc3nc2c1	-9
COc1ccc(-c2c3c(=O)n(C)c(=O)n(C)c3cn2-c2cc(OC)ccc2OC)cc1	8
CCOc1c(Br)cc(C2NS(=O)(=O)N=C3CCCCCN32)cc1OC (stereo not given)	-6
CCC(c1nnnn1C1CCCCC1)N(Cc1ccco1)Cc1cc2ccc(OC)cc2[nH]c1=O (stereo not given)	-8
Cc1ccc(-c2nnn(CC(=O)Nc3ccc(S(=O)(=O)N4CCC(C)CC4)cc3)n2)cc1	40
COc1cc(-c2ccc(NC(=O)CN3CCCCC3)c(OC)c2)ccc1NC(=O)CN1CCCCC1	-2
Cc1ccc(NS(=O)(=O)c2cccc(C(=O)Nc3cc(C)on3)c2)cc1	-9
COc1ccc(C(=O)Nc2nnc(-c3ccccc3)o2)cc1OC	-14
CCN1CCN(c2ncnc3c2cnn3-c2ccc(Cl)cc2)CC1	-7
O=C(Cc1ccccc1)N1CCC(c2nc3ccccc3[nH]2)CC1	4
SMILES	RT RNaseH block
CCC(=O)Nc1cc(=O)[nH]c2ncnn12	1
NC(=O)c1c(NC(=O)CN2CCCC2)sc2c1CCCC2	0
CCOC(=O)C1=C(C)Nc2nc(SCC)[nH]c(=O)c2C1c1ccncc1 (stereo not given)	-14
c1ccc(OCc2nn3c(-c4ccco4)nnc3s2)cc1	3
Cn1c(=O)cc(SCC(=O)NCc2cccnc2)c2ccccc21	7
COc1cccc(C2CC(=O)NC(SC)=C2C#N)c1 (stereo not given)	-25
CCN1CCN(C(=O)c2ccc3c(c2)N(Cc2ccc(F)cc2)C(=O)c2ccccc2S3=O)CC1 (stereo not given)	-8
CCOC(=O)c1sc2nc(SCC(=O)NCc3ccco3)n(Cc3ccccc3)c(=O)c2c1C	66*
COC(=O)CSc1nnc(-c2ccncc2)n1N	-4
COc1ccc(NC(=O)CSc2nnc(-c3cccnc3)n2Cc2ccco2)c(OC)c1	-13
COc1ccc(C2C(C(C)=O)=C(C)N=c3s/c(=C\c4ccc5c(c4)OCO5)c(=O)n32)c(OC)c1 (stereo not given)	58*
CCn1c(CCNC(=O)c2cccs2)nnc1SCC(=O)c1ccc(OC)cc1	57*
COc1ccc(CN(CCCN2CCOCC2)S(=O)(=O)N(C)C)cc1OC	-10
O=c1c2cc(N3CCOCC3)ccc2[nH]c(=S)n1Cc1ccco1	55*
Cc1ccc(NC(=O)CCNS(=O)(=O)c2cccc3nonc23)cc1	-18
Cc1cccc(C)c1NC(=O)CSc1nnc(CCCCCNC(=O)OC(C)(C)C)o1	-7
CCOC(=O)N1CC=C2C(C#N)=C(N)C(C#N)(C#N)[C@H](c3ccsc3)[C@H]2C1	6
Cc1csc(OCc2ccc(C#N)cc2)n1	-10
COC(=O)Cn1cnc(=O)c(C#N)c1/C=C/N(C)C	-2
COCCn1c(Cc2ccccc2)nnc1SCC(=O)N(C)C	3
O=C(NCc1ccccc1)c1cccc(S(=O)(=O)N2CCOCC2)c1	-2
CCn1c(SCC(=O)Nc2cc(C)on2)nc2sc3c(c2c1=O)CCCC3	39
CCCCn1c(SCC(=O)Nc2cc(NC(=O)c3ccco3)ccc2C)nc2ccccc2c1=O	55*
CC(=O)N=c1sc(S(N)(=O)=O)nn1C	67*
CCOC(=O)c1[nH]c(C(=O)O)c(CCN(CC)CC)c1C	-6
SMILES	RT RNaseH block
O=C(NCc1ccc(Cl)cc1)c1noc2c1CCCCC2	-5
O=C(Nc1cccc(-c2nc3ccccc3[nH]2)c1)c1cccc(NC(=O)c2ccco2)c1	64*
CCOC(=O)c1ccc2c(c1)C1C=CCC1C(C(=O)O)N2 (stereo not given)	52*
COCCn1c(SC(C)C(=O)Nc2ccc3c(c2)OCCO3)nc2ccccc2c1=O (stereo not given)	1
Cc1ccc(C)c(OCC(=O)Nc2nonc2NC(=O)COc2cc(C)ccc2C)c1	73*
CCn1c(SCc2ccc(OC)cc2)nnc1-c1ccncc1	0
O=C(Nc1cccc(-c2cnc3ccccc3n2)c1)c1ccco1	26
COc1cccc(CNC(=O)c2nnn(CC(=O)Nc3ccc(C)c(C)c3)c2N)c1	13
O=C(Nc1ccc(O)c(C(=O)O)c1)c1ccc2c(c1)C(=O)N(CC1CCCO1)C2=O (stereo not given)	13
CCCCC(=O)Nc1ccc(Cl)cn1	-9
O=C(c1ccccc1)c1ccc(C(=O)N2CCN(c3ccc(F)cc3)CC2)o1	-11
CCCc1cc(C(=O)Nc2sc(C)c(CC)c2C#N)no1	53*
Cc1ccc(CC2CC(=O)N(c3ccc(Cl)cn3)C2=O)cc1 (stereo not given)	-8
CCCOc1ccc(N2C(=O)C3ON(c4ccccc4)C(c4ccc(O)c(OC)c4)C3C2=O)cc1 (stereo not given)	56*
C=CCn1c(=O)c(C(=O)NCCc2ccccc2)c(O)c2ccccc21	-14
O=c1[nH]c(=S)[nH]nc1Cc1ccccc1	-1
CCOC(=O)C1=C(C)N=C2SC(CC)C(=O)N2C1c1ccc(OC(C)=O)c(OCC)c1 (stereo not given)	-3
COc1cccc(Cn2nnc(C(=O)Nc3ccc(C)cc3)c2N)c1	-13
Cc1ccc(N2C(=O)C3C(C2=O)C2C=CC3C23CC3)cc1 (stereo not given)	1
Cc1ccc(-c2nnc3n2N=C(c2ccccc2Br)CS3)cc1	-24
CCOC(=O)c1cc(OC(=O)c2cccs2)n(-c2ccccc2)n1	50*
CC(C)CN(C(=O)COC(=O)c1cc2ccccc2oc1=O)C1CCS(=O)(=O)C1 (stereo not given)	0
O=S(=O)(c1ccc(NCCc2c[nH]c3ccccc23)nc1)N1CCOCC1	-33
CCOc1ccc(S(=O)(=O)N2CCN(c3ccccc3OC)CC2)c2cccnc12	-9
CCOC(=O)c1c(NC(=O)COC)sc2c1CCCC2	-39
C=CCn1c(SCC(=O)NCCCC)nc2scc(-c3ccco3)c2c1=O	3
N#Cc1nn(-c2ccccc2)nc1N1CCCCC1	-12
CCSc1nnc(NC(=O)c2ccccn2)s1	3
CCOc1ccc(C2C(C#N)=C(N)N3C(=C2C#N)Sc2ccccc23)cc1 (stereo not given)	72*

Screening data from PubChem.
